The supplement of paper PMC6555819

How the values were obtained:
Test in all cases: PBM binding z-score (relative to random genomic background probes); higher = stronger binding; sequences stand for … in GC…GCGATTGACAGCGTAGAATGAAGG
[1] = test system: FXR:RXRa (NR concentration 270 nM, RXRa partner concentration 90 nM)
Summary of the method: (§1)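 Probes were double-stranded and carried 34-nt variable regions with direct-repeat seeds, single-nucleotide variants, half-site ablations and random human genomic background sequences, printed on custom Agilent 4×180K protein-binding microarrays. Arrays were incubated 1 h with ligand-free nuclear receptor dimers in PBS pH 7.4, 2% milk, 0.02% Triton X-100, 1 mM DTT, 0.2 mg/mL BSA and 0.4 mg/ml salmon testes DNA. Antibodies against each partner (one per run) detected binding, and scanned fluorescence was regression-normalized. Binding z-scores use the random background probes as reference.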

[2] = test system: LXRa:RXRa (NR concentration 270 nM, RXRa partner concentration 90 nM)
Summary of the method: as §1

[3] = test system: LXRa homodimer (NR concentration 270 nM)
Summary of the method: as §1

[4] = test system: LXRb:RXRa (NR concentration 270 nM, RXRa partner concentration 90 nM)
Summary of the method: as §1

[5] = test system: LXRb homodimer (NR concentration 270 nM)
Summary of the method: as §1

[6] = test system: PPARa:RXRa (NR concentration 270 nM, RXRa partner concentration 90 nM)
Summary of the method: as §1

[7] = test system: PPARg:RXRa (NR concentration 180 nM, RXRa partner concentration 90 nM)
Summary of the method: as §1

[8] = test system: PPARg:RXRa 270nM:90nM, anti-RXR (NR concentration 270 nM, RXRa partner concentration 90 nM)
Summary of the method: as §1

[9] = test system: PPARg:RXRa 30nM:10nM, anti-RXR (NR concentration 30 nM, RXRa partner concentration 10 nM)
Summary of the method: as §1

[10] = test system: PPARg:RXRa 90nM:30nM, anti-RXR (NR concentration 90 nM, RXRa partner concentration 30 nM)
Summary of the method: as §1

[11] = test system: PPARg:RXRa DBDmut IVT, anti-RXR (DBD mutation: RXRa K156A/R161A, NR concentration 270 nM, RXRa partner concentration 90 nM)
Summary of the method: as §1

[12] = test system: PPARg:RXRa IVT, anti-PPARg (NR concentration 270 nM, RXRa partner concentration 90 nM)
Summary of the method: as §1

[13] = test system: PPARg DBDmut:RXRa IVT, anti-PPARg (DBD mutation: PPARg1 K132A/R137A, NR concentration 270 nM, RXRa partner concentration 90 nM)
Summary of the method: as §1

[14] = test system: PPARg DBDmut IVT, anti-PPARg (DBD mutation: PPARg1 K132A/R137A, NR concentration 270 nM)
Summary of the method: as §1

[15] = test system: PPARg homodimer (NR concentration 180 nM)
Summary of the method: as §1

[16] = test system: PXR:RXRa (NR concentration 270 nM, RXRa partner concentration 90 nM)
Summary of the method: as §1

[17] = test system: PXR homodimer (NR concentration 270 nM)
Summary of the method: as §1

[18] = test system: RARa:RXR (NR concentration 270 nM, RXRa partner concentration 90 nM)
Summary of the method: as §1

[19] = test system: RARa homodimer (NR concentration 270 nM)
Summary of the method: as §1

[20] = test system: RARb:RXRa (NR concentration 270 nM, RXRa partner concentration 90 nM)
Summary of the method: as §1

Sequence	PBM binding z-score [1]	PBM binding z-score [2]	PBM binding z-score [3]	PBM binding z-score [4]	PBM binding z-score [5]	PBM binding z-score [6]	PBM binding z-score [7]	PBM binding z-score [8]	PBM binding z-score [9]	PBM binding z-score [10]	PBM binding z-score [11]	PBM binding z-score [12]	PBM binding z-score [13]	PBM binding z-score [14]	PBM binding z-score [15]	PBM binding z-score [16]	PBM binding z-score [17]	PBM binding z-score [18]	PBM binding z-score [19]	PBM binding z-score [20]
CCGACTGGGGCAATGTTACCATAACGCACAGCCA	-0.585	-0.725	-0.195	-0.162	-1.01	0.11	1.21	0.645	-0.14	0.223	3.67	2.99	-0.638	-0.759	0.142	-0.771	-0.41	-0.456	0.0364	0.351
CGATCTAGGTCAGAACAGGACAGTGAAGGATGAT	1.41	0.482	-0.161	0.206	-0.143	2.84	4.82	3.88	1.41	2.78	6.87	6.77	1.59	1.33	0.826	0.571	-0.0995	1.13	0.466	2.66
TAGCCCAGGTCAGATCGGGCCAGTATACGCTATA	2.34	1.3	-0.26	0.735	-0.412	1.86	0.632	0.728	-0.392	-0.038	-0.572	1.18	-0.255	-0.724	-0.165	1.48	-0.562	1.11	-0.626	2.91
CGTACAAGGTCAGCAGGTCAGTGAAAGCGACGTG	6.31	4.3	0.745	3.29	-0.00943	5.32	5.54	5.17	1.99	3.64	3.86	4.79	1.35	0.315	3.51	3.82	0.382	5.17	1.11	5.23
CAAACTAGGTCACAGAGGTCAGAGTCCGTGCGTA	6.35	5.23	4.71	4.72	0.859	6.11	9.99	7.88	6.14	7.84	8.64	9.29	2.49	1.4	4.05	5.59	7.79	5.97	1.84	5.11
CAAACTAGGTCACCAGAAGGTCAAAGTCCGCATG	6.14	6.04	4.65	5.24	1.41	6.22	9.74	7.94	6.18	7.98	8.93	9	4.64	2.7	9.04	5.96	2.47	7.6	3.53	5.18
ATCGAAAGGTCGACTAGGTGAGTATACACCGTTT	4.12	3.17	0.302	2.94	0.797	4.24	2.56	3.24	1.06	2.34	0.845	2.25	0.674	1.34	0.62	2.73	0.165	3.24	0.35	3.72
